# PubChem BioAssay AID1159606 (Sanford-Burnham Center for Chemical Genomics, 2016)
# In all, about 360,000 compounds went through this assay and about 7,300 (2%) were called active. Rule as the data show it: active = inhibition above about 50%; inactive = the rest. Many of the other results were omitted from the sample, so actives are more common in it than they were.
# Test: blockers of TWEAK-induced Fn14 reporter activity – luciferase reporter cells, uHTS, primary screen (AID 1159606)
# Conditions: TWEAK-stimulated Fn14 reporter cells, luciferase luminescence, 8 h; at 10 µM; active compounds read high
row,SMILES,inhibition
1,COc1cc(NC(=O)COc2ccccc2Cl)ccc1NC(=O)C(C)C,-5.09% (inactive)
2,CCOC1CCCCC1NS(=O)(=O)c1ccc(Cl)cc1 (centres undefined),23.1% (inactive)
3,COc1cccc(-c2cc3nc(NCCOc4ccccc4Cl)n(C)c(=O)c3s2)c1,15.1% (inactive)
4,CCCCNc1c(-c2ccc(OC)c(Sc3ccc(OC)cc3)c2)nc2ccc(Cl)cn12,5.14% (inactive)
5,CCc1ccc2c(c1)C1(NN=C(c3ccccc3)S1)C(=O)N2 (centres undefined),87.5% (active)
6,COc1ccc(N2C(=O)CCC(C(=O)Nc3ccccn3)C2c2ccc(OC)c(OC)c2)cc1 (centres undefined),2.83% (inactive)
7,COc1cc(C(=O)N2CCN(C)CC2)cc(OC)c1OC,6.59% (inactive)
8,COc1ccc(/C=C/C(=O)c2ccc(NS(=O)(=O)c3ccc(C)cc3)cc2)cc1O,60.9% (active)
9,O=C(CSC(=S)N1CCOCC1)c1ccccc1,71.9% (active)
10,O=[N+]([O-])c1ccc(Oc2ccc(F)cc2Br)c2ccncc12,69.9% (active)
11,N#Cc1ccccc1NC(=O)c1ccc2c(c1)OCO2,-17.5% (inactive)
12,CCOc1ccc2nc(NC(=O)c3cc([N+](=O)[O-])ccc3N3CCOCC3)sc2c1,58.5% (active)
13,COc1ccc(C(=O)Nc2ccccc2C(=O)N/N=C/c2ccc(O)c(OC)c2)cc1,103% (active)
14,CN1C(CC(=O)Nc2ccc(Br)cc2)c2ccccc2CC1(C)C (centres undefined),12.1% (inactive)
15,CCNC(=O)C1(C)CCN(Cc2ccc(C(=O)OCC)o2)C1 (centres undefined),1.05% (inactive)
16,COc1ccc(-n2ncc3c(SCC(=O)NNC(C)=O)ncnc32)cc1,14.6% (inactive)
17,O=C1CCC(=O)N(O)CCCCCNC(=O)CCC(=O)N(O)CCCCCNC(=O)CCC(=O)N(O)CCCCCN1,-10.8% (inactive)
18,Cc1cccc(CN2CCN(C3CN(Cc4cn(Cc5ccccc5F)nn4)S(=O)(=O)C3)CC2)c1 (centres undefined),-19.2% (inactive)
19,O=C1c2ccccc2C(c2nc3ccccc3[nH]2)N1c1ccccc1 (centres undefined),20.9% (inactive)
20,O=S(=O)(Cc1ccc(Cl)cc1Cl)c1ccc(Cl)cc1,12.1% (inactive)
21,CN(C)CCCOc1ccc(-c2ccc3nccn3c2)cn1,-18.9% (inactive)
22,CCc1ccc(-n2c(SCc3cc(=O)n4cc(Br)ccc4n3)nc3[nH]ncc3c2=O)cc1,2.35% (inactive)
23,COc1ccc2cc(C(=O)NCC3CCCO3)[nH]c2c1 (centres undefined),-11.1% (inactive)
24,O=C(Nc1cccc(S(=O)(=O)Nc2ccc(Cl)cc2)c1)c1ccc2c(c1)OCCO2,78.2% (active)

row,SMILES,inhibition
1,O=C(CCCC(=O)N(CC(=O)NC1CCCC1)Cc1ccccc1Cl)Nc1ccccn1,5.53% (inactive)
2,CC1(C(=O)Nc2cccc3cccnc23)CCN1C(=O)CCC1CCCC1 (centres undefined),8.06% (inactive)
3,CC(C)c1ccccc1OCC(O)CN(CC(O)COc1cccc2ccccc12)C(C)C (centres undefined),-15% (inactive)
4,CCCC(=O)Nc1ccc(C(=O)NCCCn2ccnc2)cc1,-38.4% (inactive)
5,CC1(C(=O)NS(=O)(=O)c2ccccc2)CCN1C(=O)C/C=C/c1ccccc1 (centres undefined),-7.09% (inactive)
6,Cn1nccc1C(=O)NC1CCCc2c1cnn2-c1ccc(F)cc1F (centres undefined),18.5% (inactive)
7,O=C(Nc1ccc2c(c1)CCC2)c1cccc(S(=O)(=O)N2CCN(c3ccc(F)cc3)CC2)c1,65% (active)
8,CCOC(=O)C1CCCN(C(=O)COc2ccc(N(C)S(=O)(=O)c3ccc(C)cc3)cc2)C1 (centres undefined),9.89% (inactive)
9,COc1ccc(CCNC(=O)CCC(=O)NC2CCCCC2)cc1OC,4.09% (inactive)
10,COc1ccc(-c2nc3ccc(Br)cn3c2Cc2ccc(C)cc2)cc1OC,-20.3% (inactive)
11,Cc1ccc(C)c(S(=O)(=O)N(C)c2ccc(OC(=O)C3CCN(C(=O)c4ccc(F)cc4)CC3)cc2)c1,-10.5% (inactive)
12,CCOC(=O)[C@]12CCC=C1N(CCC1=CCCCC1)C(=O)[C@H](CC(=O)NCc1ccc(C)o1)C2,5.47% (inactive)
13,NS(=O)(=O)c1ccc2nc(NC(=O)C3=COCCO3)sc2c1,24.4% (inactive)
14,O=C(Nc1ccc(Cl)cn1)c1ccc2c(c1)OCCO2,66.8% (active)
15,COc1cccc(CN(C)CC2CCCN(CCc3ccc(Cl)cc3)C2)c1OC (centres undefined),-2.09% (inactive)
16,Cc1ccc(Nc2nc(-c3ccc(O)cc3O)cs2)nc1,-37.9% (inactive)
17,CCOc1ccc(Cn2c(SCCCCC#N)nc3c2c(=O)n(C)c(=O)n3C)cc1OCC,-21.4% (inactive)
18,Cc1cccc(NC(=S)NCCc2ccc(Cl)cc2)c1C,72% (active)
19,CC(=O)Nc1cccc(-c2cc(NC=O)c3ncc(-c4ccc(F)c(Cl)c4)n3c2)c1,82.2% (active)
20,COc1ccc(N2C(=O)C(O)C2c2ccc(C)cc2)cc1 (centres undefined),6.39% (inactive)
21,CSc1ccc(Cl)c(C(=O)OCC(=O)N2CC(C)OC(C)C2)c1 (centres undefined),3.56% (inactive)
22,CNC(=S)N/N=C/c1ccc(N2CCOCC2)s1,7.48% (inactive)
23,COc1ccc(-c2nn(C)c(=O)c3ccccc23)cc1CNC(=O)C1CCCCC1,-37.6% (inactive)
24,Cc1ccc(Sc2cc(C(=O)c3ccccc3C(=O)O)ccc2[N+](=O)[O-])cc1,-6.54% (inactive)

row,SMILES,inhibition
1,COc1ccc(-c2c(C)nn3c(N4CCC(C(=O)N5CCCCC5)CC4)cc(C)nc23)cc1OC,-3.08% (inactive)
2,O=C(Nc1ccc(NC(=O)c2cccs2)cn1)c1ccco1,57.4% (active)
3,CC(C(=O)NCC1CCCCC1)N(C)Cc1cccc(Cl)c1 (centres undefined),-0.37% (inactive)
4,OCCNCCOc1ccc(Cl)c(Cl)c1,5.07% (inactive)
5,CCn1c(SCC(=O)Nc2nc(C)cs2)nnc1C(C)NC(=O)c1ccccc1 (centres undefined),-0.58% (inactive)
6,CCOC(=O)c1cc2cc(OC)ccc2n1C1CCN(C)CC1,-7.56% (inactive)
7,COc1ccc(S(=O)(=O)N2CN(CCc3ccc(OC)c(OC)c3)c3nc4ccccc4nc32)cc1,14% (inactive)
8,CCOC(=O)N1CCC(NC(=O)c2ccc3nc(N4CCOCC4)sc3c2)CC1,18.3% (inactive)
9,CC(=O)c1ccc(NC(=O)c2ccc3c(Cl)c4c(nc3c2)CCCC4)cc1,40.1% (inactive)
10,COc1ccc(CNc2c(CO)cnc3c2cnn3C)cc1,-5.49% (inactive)
11,O=C(CCC(=O)N1CCN(S(=O)(=O)c2ccc(Cl)cc2)CC1)NCc1cccc(C(F)(F)F)c1,57.4% (active)
12,CCCNC(=O)c1cc2c(c(-c3cccc(-c4ccc(C#N)cc4)c3)n1)[C@@H](CCO)N(C(=O)CC)C2,-20.1% (inactive)
13,Cc1ccc(CN2CCCOCCS2(=O)=O)cc1,-9.75% (inactive)
14,CN(C)CCCNC(=O)c1cc(C(=O)Cc2ccc(Cl)cc2)c[nH]1,5.27% (inactive)
15,CN1CCC(N(C)S(=O)(=O)c2ccc(NC(=O)c3cccc(C#N)c3)cc2)CC1,5.91% (inactive)
16,COc1ccc2c(c1)CCC/C2=N\OC(=O)c1ccccc1F,36.7% (inactive)
17,Cc1ccc(Sc2ccc(NC(=O)c3ccc(F)cc3)cc2C#N)cc1,-7.53% (inactive)
18,Cc1cc(=O)c2ccc(NC(=O)c3ccccc3)cc2[nH]1,-10.3% (inactive)
19,Cc1ccc(Cn2nnc3c(=O)[nH]c(C4CCN(S(=O)(=O)/C=C/c5ccccc5)CC4)nc32)cc1,50.3% (active)
20,COc1cc(C)c(CN2CCN(C(=O)CCC(=O)c3ccc(C)s3)CC2)cc1OC,11.6% (inactive)
21,COC(=O)c1ccc2nc(-c3ccc(F)cc3)c(Cc3ccc(C)cc3)n2c1,-0.5% (inactive)
22,CCS(=O)(=O)N1Cc2ccccc2CC1C(=O)Nc1nc2ccc(F)cc2s1 (centres undefined),21.8% (inactive)
23,CC(C)C1Cc2[nH][nH]c(=O)c2C(c2ccc(Cl)cc2)O1 (centres undefined),-23.3% (inactive)
24,CCc1ccc2oc(-c3ccc(N)cc3)nc2c1,60.2% (active)

row,SMILES,inhibition
1,Fc1ccc(-c2ccc(CNCc3ccccn3)o2)cc1Cl,-29.9% (inactive)
2,C=CCn1nc(C(=O)OCC)cc1-c1sc(NC(=O)c2ccccc2)nc1C,32.2% (inactive)
3,Cc1csc(SCC(=O)Nc2sccc2C#N)n1,56.5% (active)
4,COc1ccc(-c2cn3ccc(C)cc3n2)cc1,81.6% (active)
5,N/C(=N\OC(=O)CCC1CCCCC1)c1ccccn1,18.4% (inactive)
6,COc1ccccc1NC(=O)Nc1nnc(Cc2ccc(F)cc2)s1,-26.6% (inactive)
7,CCN(CC)CCn1cnc2c1c(=O)n(CCOC(=O)c1cc(OC)c(OC)c(OC)c1)c(=O)n2C,-2.5% (inactive)
8,COc1c(C)c2c(c(O)c1C/C=C(\C)CCC(=O)O)C(=O)OC2,-6.73% (inactive)
9,CC(=O)Nc1ccc(NC(=O)COC(=O)c2ccccc2C(=O)c2ccccc2)cc1,16.1% (inactive)
10,CS(=O)(=O)N(Cc1ccccc1)c1ccc(C(=O)NN=C2CCCCCC2)cc1,-6.55% (inactive)
11,Cc1cccc(N2CCN(C(=O)CCS(=O)(=O)c3ccc4c(c3)NC(=O)C(C)S4)CC2)c1C (centres undefined),50.6% (active)
12,Cc1ccc(S(=O)(=O)N2[C@@H](c3cccc4ccccc34)C(C(=O)O)=C[C@H]2C(C)(C)C)cc1,14.3% (inactive)
13,Cc1csc(NC(=O)CSc2ccc(-c3ccc(F)cc3)nn2)n1,-0.16% (inactive)
14,Cc1ccccc1NC(=S)NC(=O)Cc1ccc(Cl)cc1,9.93% (inactive)
15,O=C(c1ccc(F)cc1)N1CCC(n2nnc3ccccc32)CC1,-5.58% (inactive)
16,COc1cccc(OC)c1C(=O)Nc1ccc(Cc2ccncc2)cc1,-17.4% (inactive)
17,Cc1nc2ccc(NC(=O)N3CCC(c4ccccc4)C3)cc2nc1C (centres undefined),0.79% (inactive)
18,O=C(COC(=O)c1ccncc1)c1ccccc1,-3.5% (inactive)
19,CCc1nc2ccc(C(=O)Nc3cccc(OC)c3)cn2c1N(CCC(C)C)CCN(C)C,15.5% (inactive)
20,Cc1ccc(-c2c(C)n([O-])c3c([n+]2=O)CCC3)cc1,19% (inactive)
21,O=C(NCc1ccccc1)[C@@H]1CSC2c3ccccc3C(=O)N21 (some centres undefined),8.08% (inactive)
22,O=C(OC12CC3CC(CC(C3)C1)C2)c1ccc(NCc2cc(O)ccc2O)cc1,106% (active)
